Test results as given in the supplement of paper PMC10849652.
The full data set covers some 8,800 targets. This sample favours those with a hit. About 0.5% of all pairs of compound and target were hits. Values without a mark were called inactive.

Experiments:
Test in all cases: log2 fold change, soluble protein after heating vs DMSO (PISA); higher = thermal stabilisation; K562 lysate, 10 uM; active = over 0.2 and 3.5 SD of the protein, either way, in both replicates (recomputed)
nilotinib = compound: Cc1cn(-c2cc(NC(=O)c3ccc(C)c(Nc4nccc(-c5cccnc5)n4)c3)cc(C(F)(F)F)c2)cn1 [nilotinib]
In short: (§1)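 K562 pellets were dounce-homogenised in PBS pH 7.4 containing 1 mM MgCl2, and the crude extract, at 1 mg/mL protein, was exposed to 10 μM compound for 30 min. Aliquots were heated for 3 min across 48°C-58°C, pooled, brought to 0.5% NP-40 at 4°C and spun at 21,000xg for 90 min, with the supernatant taken as soluble protein. TMTpro 16plex LC-MS/MS with equalised channel sums quantified that protein. Values are log-two fold changes in thermal stability relative to solvent controls, taken from duplicates.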

[1] = compound: Cc1nc(Nc2n[nH]c3c2CN(C(=O)N[C@H](CN(C)C)c2ccccc2)C3(C)C)c2sccc2n1
In short: as §1

dasatinib = compound: Cc1nc(Nc2ncc(C(=O)Nc3c(C)cccc3Cl)s2)cc(N2CCN(CCO)CC2)n1 [dasatinib]
In short: as §1

[2] = compound: Cc1ncc(-c2ccnc(Nc3ccc(S(C)(=O)=O)cc3)n2)n1C(C)C
In short: as §1

[3] = compound: Cn1cc(-c2ccc3c(c2)CCN3C(=O)Cc2cccc(C(F)(F)F)c2)c2c(N)ncnc21
In short: as §1

quisinostat = compound: Cn1cc(CNCC2CCN(c3ncc(C(=O)NO)cn3)CC2)c2ccccc21 [quisinostat]
In short: as §1

tipifarnib = compound: Cn1cncc1[C@@](N)(c1ccc(Cl)cc1)c1ccc2c(c1)c(-c1cccc(Cl)c1)cc(=O)n2C [tipifarnib]
In short: as §1

[4] = compound: NC(=O)Nc1cc(-c2cccc(F)c2)sc1C(=O)N[C@H]1CCCNC1
In short: as §1

[5] = compound: NC(=O)c1cnc(N[C@@H]2CCCC[C@@H]2N)nc1Nc1cccc(-n2nccn2)c1
In short: as §1

[6] = compound: NC1(c2ccc(-c3nc4ccn5c(=O)[nH]nc5c4cc3-c3ccccc3)cc2)CCC1
In short: as §1

[7] = compound: NCC(=O)Nc1ccc(-n2nc(C(F)(F)F)cc2-c2ccc3c(ccc4ccccc43)c2)cc1
In short: as §1

vorinostat = compound: O=C(CCCCCCC(=O)Nc1ccccc1)NO [vorinostat]
In short: as §1

silmitasertib = compound: O=C(O)c1ccc2c(c1)nc(Nc1cccc(Cl)c1)c1ccncc12 [silmitasertib]
In short: as §1

[8] = compound: O=C1NC(=O)C(c2cnc3ccccn23)=C1c1cn2c3c(cc(F)cc13)CN(C(=O)N1CCCCC1)CC2
In short: as §1

entospletinib = compound: c1cn2cc(-c3ccc4cn[nH]c4c3)nc(Nc3ccc(N4CCOCC4)cc3)c2n1 [entospletinib]
In short: as §1

Chain of UniProt P27816 (P27816 whole entry, looked up): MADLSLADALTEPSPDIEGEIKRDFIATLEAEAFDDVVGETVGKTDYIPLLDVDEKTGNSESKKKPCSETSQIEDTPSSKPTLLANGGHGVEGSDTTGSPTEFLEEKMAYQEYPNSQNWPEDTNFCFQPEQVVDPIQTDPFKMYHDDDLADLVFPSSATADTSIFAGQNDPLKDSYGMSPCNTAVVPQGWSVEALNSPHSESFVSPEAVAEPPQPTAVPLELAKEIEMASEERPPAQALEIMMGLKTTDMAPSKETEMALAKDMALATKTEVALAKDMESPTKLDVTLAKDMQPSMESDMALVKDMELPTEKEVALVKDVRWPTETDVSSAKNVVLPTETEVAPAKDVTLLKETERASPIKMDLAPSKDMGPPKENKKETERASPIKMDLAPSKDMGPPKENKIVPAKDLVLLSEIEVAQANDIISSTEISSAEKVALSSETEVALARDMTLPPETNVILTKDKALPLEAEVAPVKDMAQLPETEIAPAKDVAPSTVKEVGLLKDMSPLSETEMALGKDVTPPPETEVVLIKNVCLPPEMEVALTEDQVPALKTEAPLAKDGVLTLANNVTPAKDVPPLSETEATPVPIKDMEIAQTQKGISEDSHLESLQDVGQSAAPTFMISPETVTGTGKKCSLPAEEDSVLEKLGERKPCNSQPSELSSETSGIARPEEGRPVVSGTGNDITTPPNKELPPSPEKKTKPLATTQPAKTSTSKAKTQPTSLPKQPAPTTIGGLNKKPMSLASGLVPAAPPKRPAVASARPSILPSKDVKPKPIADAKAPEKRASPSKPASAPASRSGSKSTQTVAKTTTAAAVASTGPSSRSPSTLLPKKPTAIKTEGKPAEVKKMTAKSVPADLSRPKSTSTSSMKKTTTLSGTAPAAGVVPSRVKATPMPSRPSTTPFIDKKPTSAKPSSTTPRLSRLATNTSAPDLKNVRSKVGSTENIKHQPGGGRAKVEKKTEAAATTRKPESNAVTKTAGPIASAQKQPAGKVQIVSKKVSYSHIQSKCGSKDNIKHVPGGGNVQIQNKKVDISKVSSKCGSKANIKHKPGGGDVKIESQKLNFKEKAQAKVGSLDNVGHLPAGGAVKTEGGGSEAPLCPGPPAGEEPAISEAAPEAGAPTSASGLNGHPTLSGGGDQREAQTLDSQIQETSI
Chain of UniProt Q02750 (Q02750 whole entry, looked up): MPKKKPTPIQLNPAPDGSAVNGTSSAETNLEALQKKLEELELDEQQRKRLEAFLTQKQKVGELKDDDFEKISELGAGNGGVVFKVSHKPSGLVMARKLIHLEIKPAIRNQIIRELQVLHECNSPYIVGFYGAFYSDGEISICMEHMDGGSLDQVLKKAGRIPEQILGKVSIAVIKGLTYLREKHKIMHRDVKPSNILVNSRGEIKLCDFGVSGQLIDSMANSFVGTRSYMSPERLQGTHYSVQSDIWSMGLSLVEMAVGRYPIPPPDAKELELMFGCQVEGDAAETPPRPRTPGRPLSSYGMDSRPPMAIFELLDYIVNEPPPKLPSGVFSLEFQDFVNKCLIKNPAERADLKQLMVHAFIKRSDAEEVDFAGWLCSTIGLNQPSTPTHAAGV
Chain of UniProt Q9UBB5 (Q9UBB5 whole entry, looked up): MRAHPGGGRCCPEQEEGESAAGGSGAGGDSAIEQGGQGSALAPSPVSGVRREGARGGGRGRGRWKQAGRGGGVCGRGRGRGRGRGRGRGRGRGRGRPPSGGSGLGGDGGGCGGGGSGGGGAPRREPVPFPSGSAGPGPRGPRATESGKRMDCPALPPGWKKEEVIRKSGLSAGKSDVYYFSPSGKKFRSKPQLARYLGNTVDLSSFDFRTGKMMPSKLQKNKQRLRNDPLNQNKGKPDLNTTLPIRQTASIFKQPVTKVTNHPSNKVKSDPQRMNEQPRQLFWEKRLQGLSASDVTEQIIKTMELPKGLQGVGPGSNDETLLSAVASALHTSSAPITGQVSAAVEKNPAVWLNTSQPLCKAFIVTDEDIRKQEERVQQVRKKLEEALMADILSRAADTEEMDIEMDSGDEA
Chain of UniProt Q9NVC6 (Q9NVC6 whole entry, looked up): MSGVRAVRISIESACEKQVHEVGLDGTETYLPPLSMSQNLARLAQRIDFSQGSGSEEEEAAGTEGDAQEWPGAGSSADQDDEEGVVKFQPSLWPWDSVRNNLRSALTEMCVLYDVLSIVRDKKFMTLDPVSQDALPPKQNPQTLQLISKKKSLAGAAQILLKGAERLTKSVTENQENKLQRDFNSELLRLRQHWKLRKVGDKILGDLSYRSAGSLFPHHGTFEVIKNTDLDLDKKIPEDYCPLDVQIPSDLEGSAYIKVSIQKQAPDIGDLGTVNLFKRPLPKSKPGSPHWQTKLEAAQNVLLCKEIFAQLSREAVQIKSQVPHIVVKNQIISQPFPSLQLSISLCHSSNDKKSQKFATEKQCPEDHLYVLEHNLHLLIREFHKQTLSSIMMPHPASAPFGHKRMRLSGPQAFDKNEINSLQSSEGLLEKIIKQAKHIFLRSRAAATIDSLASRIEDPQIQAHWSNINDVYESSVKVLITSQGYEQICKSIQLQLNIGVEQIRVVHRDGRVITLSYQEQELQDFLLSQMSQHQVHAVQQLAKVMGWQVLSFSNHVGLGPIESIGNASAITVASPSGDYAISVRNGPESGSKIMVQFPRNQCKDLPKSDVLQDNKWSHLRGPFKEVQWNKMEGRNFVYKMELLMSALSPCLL
Chain of UniProt Q9GZY8 (Q9GZY8 whole entry, looked up): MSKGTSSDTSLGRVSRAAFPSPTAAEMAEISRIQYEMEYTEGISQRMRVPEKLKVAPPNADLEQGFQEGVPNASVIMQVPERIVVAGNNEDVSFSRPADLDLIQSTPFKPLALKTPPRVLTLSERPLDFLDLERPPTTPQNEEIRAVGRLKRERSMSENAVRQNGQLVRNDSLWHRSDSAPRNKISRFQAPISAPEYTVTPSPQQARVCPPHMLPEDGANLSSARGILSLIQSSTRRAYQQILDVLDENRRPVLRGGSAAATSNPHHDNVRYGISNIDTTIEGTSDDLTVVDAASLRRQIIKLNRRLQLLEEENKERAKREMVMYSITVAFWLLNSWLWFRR
Chain of UniProt Q8WVR3 (Q8WVR3 whole entry, looked up): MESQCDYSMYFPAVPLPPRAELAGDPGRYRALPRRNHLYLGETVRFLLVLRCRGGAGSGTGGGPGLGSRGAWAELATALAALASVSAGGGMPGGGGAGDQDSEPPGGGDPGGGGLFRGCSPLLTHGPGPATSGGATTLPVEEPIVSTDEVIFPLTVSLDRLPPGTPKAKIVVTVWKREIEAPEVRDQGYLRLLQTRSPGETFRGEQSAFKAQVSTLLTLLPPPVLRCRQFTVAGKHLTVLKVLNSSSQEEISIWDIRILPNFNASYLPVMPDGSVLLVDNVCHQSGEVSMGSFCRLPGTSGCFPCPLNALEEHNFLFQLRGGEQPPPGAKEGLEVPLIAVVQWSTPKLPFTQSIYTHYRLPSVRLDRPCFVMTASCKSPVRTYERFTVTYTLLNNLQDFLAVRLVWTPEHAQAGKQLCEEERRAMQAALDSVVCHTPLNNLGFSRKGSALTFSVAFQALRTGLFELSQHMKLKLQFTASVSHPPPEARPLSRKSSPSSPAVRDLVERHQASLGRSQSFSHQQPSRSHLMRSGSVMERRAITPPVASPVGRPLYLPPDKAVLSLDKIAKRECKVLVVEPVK
Chain of UniProt Q2VIQ3 (Q2VIQ3 whole entry, looked up): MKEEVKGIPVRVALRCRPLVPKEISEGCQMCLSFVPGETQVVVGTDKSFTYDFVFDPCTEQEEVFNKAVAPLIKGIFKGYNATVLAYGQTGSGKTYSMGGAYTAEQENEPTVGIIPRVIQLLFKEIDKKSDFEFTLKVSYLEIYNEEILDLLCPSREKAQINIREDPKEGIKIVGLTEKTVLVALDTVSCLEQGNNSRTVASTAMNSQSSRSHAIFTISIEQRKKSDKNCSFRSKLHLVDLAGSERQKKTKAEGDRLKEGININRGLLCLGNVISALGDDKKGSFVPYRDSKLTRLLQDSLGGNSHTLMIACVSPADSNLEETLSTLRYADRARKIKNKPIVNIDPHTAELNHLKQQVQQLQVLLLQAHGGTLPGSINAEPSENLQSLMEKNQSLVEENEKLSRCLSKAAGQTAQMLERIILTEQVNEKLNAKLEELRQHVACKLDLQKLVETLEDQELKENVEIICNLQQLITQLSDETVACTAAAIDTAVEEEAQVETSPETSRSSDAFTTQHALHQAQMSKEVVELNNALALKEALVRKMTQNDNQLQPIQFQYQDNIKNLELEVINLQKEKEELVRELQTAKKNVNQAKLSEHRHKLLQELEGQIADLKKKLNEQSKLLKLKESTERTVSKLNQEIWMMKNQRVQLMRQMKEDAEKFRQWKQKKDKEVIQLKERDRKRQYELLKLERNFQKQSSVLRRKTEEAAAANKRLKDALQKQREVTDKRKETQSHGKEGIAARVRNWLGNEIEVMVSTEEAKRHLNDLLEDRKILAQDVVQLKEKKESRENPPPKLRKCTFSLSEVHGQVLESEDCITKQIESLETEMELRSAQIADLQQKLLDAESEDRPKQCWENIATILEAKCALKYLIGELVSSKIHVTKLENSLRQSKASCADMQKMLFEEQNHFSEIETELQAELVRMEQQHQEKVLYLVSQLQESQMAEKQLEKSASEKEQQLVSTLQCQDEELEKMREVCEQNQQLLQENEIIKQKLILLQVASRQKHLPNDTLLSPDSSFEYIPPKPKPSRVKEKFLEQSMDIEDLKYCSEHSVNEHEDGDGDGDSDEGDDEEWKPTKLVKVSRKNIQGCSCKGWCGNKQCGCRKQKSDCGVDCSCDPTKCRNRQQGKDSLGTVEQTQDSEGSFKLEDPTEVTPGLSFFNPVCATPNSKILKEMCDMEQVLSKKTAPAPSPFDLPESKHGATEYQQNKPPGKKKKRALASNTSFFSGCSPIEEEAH
Chain of UniProt O95297 (O95297 whole entry, looked up): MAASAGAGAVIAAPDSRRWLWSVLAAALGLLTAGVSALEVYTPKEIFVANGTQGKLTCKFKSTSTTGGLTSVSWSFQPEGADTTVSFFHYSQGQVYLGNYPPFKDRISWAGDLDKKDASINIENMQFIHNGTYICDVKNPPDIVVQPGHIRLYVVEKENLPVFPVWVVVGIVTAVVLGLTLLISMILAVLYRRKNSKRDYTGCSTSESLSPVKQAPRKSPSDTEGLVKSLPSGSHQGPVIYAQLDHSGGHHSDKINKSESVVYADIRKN

Row | Target | log2 fold change (nilotinib) | log2 fold change [1] | log2 fold change (dasatinib) | log2 fold change [2] | log2 fold change [3] | log2 fold change (quisinostat) | log2 fold change (tipifarnib) | log2 fold change [4] | log2 fold change [5] | log2 fold change [6] | log2 fold change [7] | log2 fold change (vorinostat) | log2 fold change (silmitasertib) | log2 fold change [8] | log2 fold change (entospletinib)
1 | MAP2K1 (UniProt Q02750) | -0.02 | 0.107 | 0.296 (active) | 0.057 | -0.057 | -0.064 | -0.037 | 0.4 (active) | 0.033 | -0.02 | -0.005 | -0.116 | 0.108 | 0.006 | 0.03
2 | LYRM4 (UniProt Q9HD34) | 0.009 | -0.031 | -0.061 | 0.052 | -0.028 | -0.093 | -0.028 | 0.054 | -0.036 | -0.005 | 0.01 | 0.119 | -0.019 | 0.023 | 0.007
3 | LYSMD3 (UniProt Q7Z3D4) | -0.096 | -0.293 | -0.083 | 0.171 | -0.068 | -0.037 | 0.352 (active) | -0.022 | 0.057 | 0.023 | 0.01 | 0.095 | -0.022 | -0.029 | 0.028
4 | MFF isoform 2 (UniProt Q9GZY8) | -0.025 | -0.039 | -0.005 | 0.008 | -0.012 | 0.002 | -0.004 | 0.007 | 0.016 | -0.026 | 0.003 | 0.17 | -0.048 | 0.029 | -0.055
5 | KLC4 isoform 3 (UniProt Q9NSK0) | -0.023 | 0.047 | -0.013 | 0.089 | 0.048 | -0.018 | -0.015 | 0.01 | 0.021 | -0.003 | 0.01 | -0.557 (active) | 0.009 | -0.041 | -0.006
6 | KIF15 (UniProt Q9NS87) | -0.038 | -0.003 | -0.03 | 0.052 | 0.044 | -0.058 | 0.008 | 0.003 | 0.011 | 0 | 0.017 | -0.136 | 0.02 | 0.004 | -0.024
7 | MECR (UniProt Q9BV79) | -0.085 | 0.012 | -0.03 | -0.004 | 0.02 | 0.07 | -0.009 | -0.041 | 0.02 | -0.028 | -0.037 | -0.268 (active) | 0.009 | -0.016 | 0.011
8 | MAP4 isoform 5 (UniProt P27816) | -0.168 | -0.029 | -0.371 | 0.291 | 0.029 | -0.036 | -0.101 | 0.03 | -0.02 | -0.213 | 0.001 | 0.359 | 0.074 | 0.087 | 0.063
9 | MED17 (UniProt Q9NVC6) | -0.011 | 0.036 | -0.033 | -0.116 | -0.014 | -0.033 | -0.075 | 0.019 | 0.038 | 0.005 | -0.051 | -0.392 (active) | -0.008 | -0.006 | 0.083
10 | MCCC1 (UniProt Q96RQ3) | -0.025 | 0.002 | -0.103 | 0.027 | 0.008 | -0.049 | 0.031 | 0.035 | 0.008 | -0.045 | 0.028 | -0.292 (active) | 0.02 | -0.003 | 0.023
11 | MED8 isoform 2 (UniProt Q96G25) | 0.084 | -0.033 | -0.017 | -0.007 | 0.044 | -0.043 | 0.081 | -0.005 | 0.016 | 0.024 | 0.019 | 0.037 | -0.012 | -0.026 | 0
12 | MICB, A0A140T979 | -0.044 | 0.042 | 0.024 | 0.033 | -0.055 | -0.06 | -0.025 | -0.004 | 0.491 | 0.21 | 0.068 | 0.196 | -0.121 | 0.021 | 0.35
13 | MAP11 (UniProt Q8WVR3) | -0.088 | 0.002 | 0.002 | 0.021 | -0.058 | -0.026 | -0.063 | 0.037 | -0.014 | -0.007 | -0.017 | -0.488 (active) | -0.015 | 0.056 | -0.131
14 | KIF4A (UniProt O95239) | -0.02 | 0.029 | -0.011 | 0.014 | 0.037 | -0.104 | 0.017 | 0.042 | -0.014 | 0.014 | -0.017 | -0.445 (active) | 0.017 | 0.013 | 0.001
15 | MBD2 (UniProt Q9UBB5) | 0.012 | 0.007 | -0.039 | 0 | 0.069 | -0.014 | -0.011 | -0.009 | -0.003 | 0.024 | 0.018 | -0.244 (active) | 0.017 | -0.022 | 0.022
16 | MPZL1 (UniProt O95297) | -0.03 | 0.032 | 0.033 | -0.014 | 0.018 | 0.071 | 0.035 | -0.02 | 0.026 | 0.028 | -0.059 | 0.022 | -0.004 | 0.021 | 0.017
17 | KIF4B (UniProt Q2VIQ3) | -0.016 | 0.034 | -0.013 | 0.049 | 0.096 | -0.08 | -0.009 | 0.037 | 0.045 | -0.078 | -0.035 | -0.506 (active) | 0.027 | -0.02 | 0
